From PubChem BioAssay (NCATS)
Records with an inconclusive call do not appear. Where a call stands in place of a potency, no number is given. The source made the active and inactive calls. Calls come from the whole dose curve; as a rule, active = well fitted curve in the direction sought with a large enough effect; inconclusive = small, poorly fitted or top-dose-only effect, or another doubt; inactive = no such curve, though single readings can be large; an effect the other way counts as inactive or inconclusive.

System: not listed separately
Test: HepG2 viability counterscreen (readout 2: ATP content) against the NCATS DSHEA and TCM libraries (AID 1794840)
Settings: ATP content luminescence; series mostly up to 27.3 µM
Method in brief: (§1)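 HepG2 cells, 1,000/well, attached ~4 h, then exposed ~24 h at 37C to substances. Protease activity read by fluorescence of 25 uM GF-AFC (Ex/Em 380/510 nm) after 30 min; ATP then by CellTiter-Glo luminescence.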

SMILES | outcome
C=C[C@H]1CN2CC[C@@]3(C(=O)Nc4ccccc43)[C@@H]2C[C@@H]1/C(=C\OC)C(=O)OC | inactive
CC[C@@H]1CN2CC[C@]3(C(=O)Nc4ccccc43)[C@@H]2C[C@@H]1/C(=C\OC)C(=O)OC | inactive
COc1cc2c(cc1O)C[C@H]1c3c(cc(OC)c(O)c3-2)CCN1C | inactive
C=C[C@H]1CN2CCc3c([nH]c4ccccc34)[C@H]2C[C@@H]1/C(=C\OC)C(=O)OC | inactive
CCCCCCCCCCCCCCCCCCCC(=O)O | inactive
COC1=C[C@@]23CCN(C)[C@H](Cc4ccc(OC)c(O)c42)C3=CC1=O | inactive
COC(=O)C1=CO[C@@H](C)[C@@H]2CN3CC[C@@]4(C(=O)Nc5ccccc54)[C@@H]3CC12 (some centres undefined) | inactive

System: not listed separately
Test: HepG2 viability counterscreen (readout 1: protease activity) against the NCATS DSHEA and TCM libraries (AID 1794841);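 note: cells exposed to compounds for about 24 h before the protease read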
Settings: qHTS concentration series; series mostly up to 27.3 µM
Method in brief: as §1

SMILES | outcome
C=C[C@H]1CN2CC[C@@]3(C(=O)Nc4ccccc43)[C@@H]2C[C@@H]1/C(=C\OC)C(=O)OC | inactive
CC[C@@H]1CN2CC[C@]3(C(=O)Nc4ccccc43)[C@@H]2C[C@@H]1/C(=C\OC)C(=O)OC | inactive
COc1cc2c(cc1O)C[C@H]1c3c(cc(OC)c(O)c3-2)CCN1C | inactive
C=C[C@H]1CN2CCc3c([nH]c4ccccc34)[C@H]2C[C@@H]1/C(=C\OC)C(=O)OC | inactive
CCCCCCCCCCCCCCCCCCCC(=O)O | inactive
COC1=C[C@@]23CCN(C)[C@H](Cc4ccc(OC)c(O)c42)C3=CC1=O | inactive
COC(=O)C1=CO[C@@H](C)[C@@H]2CN3CC[C@@]4(C(=O)Nc5ccccc54)[C@@H]3CC12 (some centres undefined) | inactive

Molecular target: Cytochrome P450 3A4 (Homo sapiens) (UniProt P08684)
Sequence (P08684 whole entry, looked up): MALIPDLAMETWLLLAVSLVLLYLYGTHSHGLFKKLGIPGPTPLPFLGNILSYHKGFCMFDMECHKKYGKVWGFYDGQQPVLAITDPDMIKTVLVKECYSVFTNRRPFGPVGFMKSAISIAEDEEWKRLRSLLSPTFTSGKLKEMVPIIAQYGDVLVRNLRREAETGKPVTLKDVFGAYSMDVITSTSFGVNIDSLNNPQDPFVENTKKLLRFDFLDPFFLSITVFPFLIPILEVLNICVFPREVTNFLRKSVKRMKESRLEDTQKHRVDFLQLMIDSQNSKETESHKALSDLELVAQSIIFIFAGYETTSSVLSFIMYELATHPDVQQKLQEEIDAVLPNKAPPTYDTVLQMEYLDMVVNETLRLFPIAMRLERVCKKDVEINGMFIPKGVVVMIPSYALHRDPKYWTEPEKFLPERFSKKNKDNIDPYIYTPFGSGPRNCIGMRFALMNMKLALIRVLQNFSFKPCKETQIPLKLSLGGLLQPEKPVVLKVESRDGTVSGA
Test: qHTS for inhibitors of CYP3A4 against the NCATS DSHEA and TCM libraries (AID 1919971); note: potency is the fitted concentration of half-maximal effect
Settings: recombinant CYP3A4 enzyme activity, luminescence qHTS; series mostly up to 34.1 µM
Method in brief: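 Luminescent P450-Glo format: compounds preincubated 15 min with enzyme and luciferin substrate, reaction run 30-45 min after NADPH regeneration solution. Intraplate controls: ketoconazole for CYP3A4 and CYP2C19, sulfaphenazole for CYP2C9.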

SMILES | Potency
C=C[C@H]1CN2CC[C@@]3(C(=O)Nc4ccccc43)[C@@H]2C[C@@H]1/C(=C\OC)C(=O)OC | 12.6 µM (active)
C=C[C@H]1CN2CCc3c([nH]c4ccccc34)[C@H]2C[C@@H]1/C(=C\OC)C(=O)OC | 14.1 µM (active)
CCCCCCCCCCCCCCCCCCCC(=O)O | inactive
COC1=C[C@@]23CCN(C)[C@H](Cc4ccc(OC)c(O)c42)C3=CC1=O | inactive
COC(=O)C1=CO[C@@H](C)[C@@H]2CN3CC[C@@]4(C(=O)Nc5ccccc54)[C@@H]3CC12 (some centres undefined) | 14.1 µM (active)

Molecular target: Cytochrome P450 2D6 (Homo sapiens) (UniProt P10635)
Sequence (P10635 whole entry, looked up): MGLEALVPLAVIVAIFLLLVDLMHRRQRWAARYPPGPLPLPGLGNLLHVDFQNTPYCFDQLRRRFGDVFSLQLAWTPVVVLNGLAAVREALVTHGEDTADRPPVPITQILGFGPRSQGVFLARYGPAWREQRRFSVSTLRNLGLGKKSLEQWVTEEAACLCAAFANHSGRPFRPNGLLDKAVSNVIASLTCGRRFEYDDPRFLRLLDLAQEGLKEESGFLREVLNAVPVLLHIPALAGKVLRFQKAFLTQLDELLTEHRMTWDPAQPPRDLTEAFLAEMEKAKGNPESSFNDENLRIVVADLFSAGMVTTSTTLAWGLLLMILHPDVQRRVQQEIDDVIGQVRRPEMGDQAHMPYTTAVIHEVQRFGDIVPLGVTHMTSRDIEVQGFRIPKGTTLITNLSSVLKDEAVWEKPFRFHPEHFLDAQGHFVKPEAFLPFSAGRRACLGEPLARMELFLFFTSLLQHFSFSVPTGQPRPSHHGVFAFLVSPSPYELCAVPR
Test: qHTS for inhibitors of CYP2D6 against the NCATS DSHEA and TCM libraries (AID 1919972); note: potency is the fitted concentration of half-maximal effect
Settings: CYP2D6 enzymatic inhibition, luminescence qHTS; series mostly up to 34.1 µM
Method in brief: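 Luminescent P450-Glo read-out of CYP2D6 turnover of a luciferin substrate after NADPH-driven reaction of 30-45 min at room temperature. Compounds were first preincubated 15 min with enzyme at titrated concentrations; quinidine was the intraplate control.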

SMILES | Potency
C=C[C@H]1CN2CC[C@@]3(C(=O)Nc4ccccc43)[C@@H]2C[C@@H]1/C(=C\OC)C(=O)OC | inactive
CC[C@@H]1CN2CC[C@]3(C(=O)Nc4ccccc43)[C@@H]2C[C@@H]1/C(=C\OC)C(=O)OC | inactive
COc1cc2c(cc1O)C[C@H]1c3c(cc(OC)c(O)c3-2)CCN1C | 5.01 µM (active)
CCCCCCCCCCCCCCCCCCCC(=O)O | inactive
COC(=O)C1=CO[C@@H](C)[C@@H]2CN3CC[C@@]4(C(=O)Nc5ccccc54)[C@@H]3CC12 (some centres undefined) | inactive
